Measured values as given in the antibiotic and cytotoxicity screens of Wong et al. (2023).
Hit rate of the full screen: of about 39,000 compounds, about 1,500 (3.8%) were called active. The full list was thinned out, with actives kept by preference.

System: HSkMC (human skeletal muscle cells)
Assay: cytotoxicity call (relative viability < 0.9)
Details: 10 µM

Compound | cytotoxicity call
COc1ccc(N2C(=O)C[C@@H](c3ccc(Br)cc3)[C@H]2C(=O)Nc2cccc3cccnc23)cc1 | inactive
C[C@H]1CN([C@@H](C)CO)C(=O)c2cc(NC(=O)Nc3ccc(C(F)(F)F)cc3)ccc2O[C@@H]1CN(C)CC1CCCCC1 | inactive
Cc1ccc(S(=O)(=O)Nc2ccc3c(c2)CC(=O)N([C@H](C)CO)C[C@@H](C)[C@@H](CN(C)S(=O)(=O)c2ccc(F)cc2)O3)cc1 | inactive
COc1ccc(S(=O)(=O)Nc2ccc3c(c2)CC(=O)N([C@@H](C)CO)C[C@@H](C)[C@@H](CN(C)C(=O)Nc2c(C)noc2C)O3)cc1 | inactive
COc1ccc(S(=O)(=O)Nc2ccc3c(c2)CC(=O)N([C@@H](C)CO)C[C@H](C)[C@@H](CN(C)Cc2ccc(Cl)c(Cl)c2)O3)cc1 | inactive
C[C@H]1CCCCO[C@@H](CN(C)C(=O)NC2CCCCC2)[C@@H](C)CN([C@@H](C)CO)C(=O)c2cc(NC(=O)Nc3ccc(F)cc3)ccc2O1 | inactive
CN1C[C@@H](N)CC1=O | inactive
C[C@@H]1CCCCO[C@H](CN(C)C(=O)Nc2ccc3c(c2)OCO3)[C@H](C)CN([C@@H](C)CO)C(=O)c2cc(NC(=O)Nc3ccc(F)cc3)ccc2O1 | inactive
C[C@H]1CN([C@@H](C)CO)C(=O)Cc2cc(NC(=O)Nc3cccc4ccccc34)ccc2O[C@@H]1CN(C)Cc1ccc(-c2ccccc2)cc1 | active
Cc1ccc(-c2csc(-c3ccc(C(F)(F)F)cc3)n2)cc1 | inactive
C[C@H]1CN([C@@H](C)CO)C(=O)Cc2cc(NC(=O)Nc3ccc(F)cc3)ccc2O[C@@H]1CN(C)Cc1ccc(Oc2ccccc2)cc1 | inactive
C[C@@H]1CN([C@@H](C)CO)C(=O)c2cc(NC(=O)Nc3ccc(C(F)(F)F)cc3)ccc2O[C@@H](C)CCCCO[C@H]1CN(C)C(=O)c1ccccc1 | inactive
C[C@H](CO)N1C[C@H](C)[C@H](CN(C)Cc2ccc(Oc3ccccc3)cc2)Oc2ccc(NC(=O)Nc3ccc(C(F)(F)F)cc3)cc2C1=O | active
C[C@@H]1CCCCO[C@H](CN(C)Cc2ccc(Cl)c(Cl)c2)[C@@H](C)CN([C@H](C)CO)C(=O)c2cc(NC(=O)NC3CCCCC3)ccc2O1 | inactive
Cc1nn(C)c(Cl)c1S(=O)(=O)NC(=O)[C@@]1(C)CCN1C(=O)c1ccccc1CCc1ccccc1 | inactive
O=C(C[C@H]1CC[C@H](NS(=O)(=O)c2ccc(F)cc2)[C@H](CO)O1)N1CCC(Cc2ccccc2)CC1 | inactive
C[C@@H]1CN([C@H](C)CO)C(=O)Cc2cc(NC(=O)c3ccncc3)ccc2O[C@@H]1CN(C)S(=O)(=O)c1ccc(F)cc1 | inactive
COc1ccccc1S(=O)(=O)N(C)C[C@@H]1Oc2c(NC(=O)Nc3cccc4ccccc34)cccc2C(=O)N([C@@H](C)CO)C[C@H]1C | inactive
C[C@H]1CN([C@@H](C)CO)C(=O)c2cc(NC(=O)Cn3cnnn3)ccc2O[C@H]1CN(C)C(=O)Nc1ccccc1 | inactive
Cc1ccc(S(=O)(=O)Nc2ccc3c(c2)C(=O)N([C@H](C)CO)C[C@@H](C)[C@H](CN(C)Cc2ccc(Cl)c(Cl)c2)O3)cc1 | active
CC(=O)N[C@H](Cc1ccc2ccccc2c1)C(=O)N[C@H](Cc1ccc(Cl)cc1)C(=O)N[C@H](Cc1cccnc1)C(=O)N[C@@H](CO)C(=O)N(C)[C@@H](Cc1ccc(O)cc1)C(=O)N[C@H](CC(N)=O)C(=O)N[C@@H](CC(C)C)C(=O)N[C@@H](CCCCNC(C)C)C(=O)N1CCC[C@H]1C(=O)N[C@H](C)C(N)=O | inactive

Compound | cytotoxicity call
C[C@@H]1CN([C@H](C)CO)C(=O)c2cccc(NS(C)(=O)=O)c2O[C@@H]1CN(C)Cc1ccc(C(=O)O)cc1 | inactive
C[C@@H]1CCCCO[C@H](CN(C)Cc2ccc(Cl)c(Cl)c2)[C@H](C)CN([C@@H](C)CO)C(=O)c2cc(NS(=O)(=O)c3ccc(Cl)cc3)ccc2O1 | inactive
C[C@H]1CN=C(NS(=O)(=O)c2ccccc2)N1 | inactive
C[C@H](CO)N1C[C@H](C)[C@H](CN(C)Cc2ccc(Cl)c(Cl)c2)Oc2ccc(NS(=O)(=O)c3ccc(Cl)cc3)cc2CC1=O | active
C[C@H](CO)N1C[C@H](C)[C@@H](CN(C)C(=O)Nc2cccc3ccccc23)OCCCC[C@H](C)Oc2ccc(NC(=O)Nc3ccc(F)cc3)cc2C1=O | inactive
CCOc1ccc(S(N)(=O)=O)cc1 | inactive
C[C@H](CO)N1C[C@H](C)[C@H](CN(C)Cc2ccc(C(F)(F)F)cc2)Oc2ccc(NC(=O)Nc3ccccc3)cc2CC1=O | active
Cc1noc(C)c1S(=O)(=O)N(C)C[C@H]1OCc2cnnn2CCCC(=O)N([C@H](C)CO)C[C@H]1C | inactive
CCCCn1c(SCC(N)=O)nc2c1c(=O)n(C)c(=O)n2C | inactive
C[C@@H]1CCCCO[C@@H](CN(C)Cc2ccc(Cl)c(Cl)c2)[C@@H](C)CN([C@H](C)CO)C(=O)c2cc(NS(=O)(=O)c3ccc(F)cc3)ccc2O1 | inactive
C[C@@H]1CN([C@@H](C)CO)C(=O)CCCn2cc(nn2)CO[C@H]1CN(C)C(=O)Nc1cccc(Oc2ccccn2)c1 | inactive
CS(=O)(=O)CCNCc1ccc(-c2ccc3ncnc(Nc4ccc(OCc5cccc(F)c5)c(Cl)c4)c3c2)o1 [listing 1 of 2 here] | active
C[C@@H]1CN([C@H](C)CO)C(=O)c2cccc(NC(=O)CCCCCC(=O)Nc3ccccc3N)c2O[C@H]1CN(C)Cc1ccccc1 | inactive
C[C@@H]1CN([C@H](C)CO)C(=O)c2cc(NS(=O)(=O)c3cn(C)cn3)ccc2O[C@@H]1CN(C)Cc1ccncc1 | inactive
COc1ccc(NC(=O)Nc2ccc3c(c2)C(=O)N([C@@H](C)CO)C[C@@H](C)[C@@H](CN(C)S(=O)(=O)c2cccs2)OCCCC[C@H](C)O3)cc1 | inactive
C[C@@H]1CN([C@H](C)CO)C(=O)c2cc(NS(=O)(=O)c3cccs3)ccc2O[C@@H]1CN(C)S(=O)(=O)c1ccc(F)cc1 | inactive
CS(=O)(=O)CCNCc1ccc(-c2ccc3ncnc(Nc4ccc(OCc5cccc(F)c5)c(Cl)c4)c3c2)o1 [listing 2 of 2 here] | active
COc1ccc(NC(=O)Nc2cccc3c2O[C@@H](CN(C)CC2CCCCC2)[C@H](C)CN([C@@H](C)CO)C3=O)cc1 | inactive
C[C@@H]1CCCCO[C@@H](CN(C)Cc2ccc(Cl)c(Cl)c2)[C@H](C)CN([C@H](C)CO)C(=O)c2cc(NC(=O)Nc3ccc4c(c3)OCO4)ccc2O1 | inactive
C[C@@H]1CN([C@@H](C)CO)C(=O)Cc2cc(NC(=O)CCC(F)(F)F)ccc2O[C@H]1CN(C)Cc1ccc(-c2ccccc2)cc1 | active
C[C@@H]1CCCCO[C@@H](CN(C)C(=O)Cc2ccccc2)[C@@H](C)CN([C@@H](C)CO)C(=O)c2cc(NS(=O)(=O)c3ccc(F)cc3)ccc2O1 | inactive

Compound | cytotoxicity call
C[C@@H]1CN([C@@H](C)CO)C(=O)Cc2cc(NC(=O)Cn3cnnn3)ccc2O[C@@H]1CN(C)Cc1ccncc1 | inactive
C=C1C(=O)OC2CC3(C)CCCC(C)C3=CC12 (stereo unspecified) | active
O=C1CCCNc2ccc(Cl)cc21 | inactive
O=C(CCc1cn(CC(=O)N2CCC3(CC2)C(=O)NCN3c2ccccc2)nn1)NO | inactive
Cc1c(CN2CCC(Nc3ncnc4sc(CC(F)(F)F)cc34)CC2)ccc2c1cc(C#N)n2Cc1cn[nH]c1 | active
C[C@@H]1CN([C@@H](C)CO)C(=O)c2cccc(NS(=O)(=O)c3ccc(F)cc3)c2O[C@H]1CN(C)C(=O)Nc1cccc2ccccc12 | active
Nc1ccc2c(c1)nc(CO)n2CCO | inactive
C[C@H](CO)N1C[C@H](C)[C@@H](CN(C)Cc2ccc(Cl)c(Cl)c2)Oc2ccc(NS(=O)(=O)c3cccs3)cc2CC1=O | inactive
COCCOC(=O)N1C(=O)[C@@]2(c3cc(C#CC4=CCCCC4)ccc31)[C@H](c1ccccc1OCCO)N1[C@H](c3ccccc3)[C@H](c3ccccc3)OC(=O)[C@H]1[C@@H]2C(=O)N1CCc2cc(OC)c(OC)cc2C1 | inactive
C[C@@H]1CN([C@H](C)CO)C(=O)c2cc(C#Cc3ccccc3F)cnc2O[C@H]1CN(C)S(=O)(=O)c1ccccc1F | inactive
O=C(/C=C/c1cccc(-c2cn(-c3cccc(C(=O)N4CCC5(CC4)C(=O)NCN5c4ccccc4)c3)nn2)c1)NO | inactive
Cc1ccc(S(=O)(=O)Nc2ccc3c(c2)C(=O)N([C@H](C)CO)C[C@@H](C)[C@H](CN(C)Cc2ccc(C(F)(F)F)cc2)O3)cc1 | active
COc1ccc(S(=O)(=O)N2C[C@@H](O)COC[C@H]3O[C@@H](CC(=O)NCCCN(C)C)CC[C@@H]32)cc1 | inactive
C[C@H](CO)N1C[C@H](C)[C@H](CN(C)C(=O)C2CCCCC2)OCCCC[C@H](C)Oc2ccc(NC(=O)Nc3ccc4c(c3)OCO4)cc2C1=O | inactive
C[C@H]1CN([C@@H](C)CO)C(=O)Cc2cc(NC(=O)Cc3cn(C)c4ccccc34)ccc2O[C@H]1CN(C)Cc1ccc(C(=O)Nc2ccccc2N)cc1 | inactive
C[C@H]1CN([C@@H](C)CO)C(=O)Cc2cc(NC(=O)c3ccncc3)ccc2O[C@@H]1CN(C)S(=O)(=O)c1cn(C)cn1 | inactive
COc1ccc(CN(C)C[C@@H]2OCCCC[C@@H](C)Oc3ccc(NC(=O)Nc4ccc(C(F)(F)F)cc4)cc3C(=O)N([C@@H](C)CO)C[C@H]2C)cc1 | active
COc1cccc(S(=O)(=O)Nc2ccc3c(c2)[C@@H]2C[C@H](CC(=O)N4CCCCC4)O[C@H](CO)[C@@H]2O3)c1 | inactive
C[C@@H]1CCCCO[C@@H](CN(C)CC2CCCCC2)[C@@H](C)CN([C@H](C)CO)C(=O)c2cc(NC(=O)Nc3ccc(C(F)(F)F)cc3)ccc2O1 | active
Nc1ncn(C2OC(CO)C(O)C2O)c(=O)n1 (stereo unspecified) | inactive
C[C@H](CO)N1C[C@H](C)[C@H](CN(C)Cc2ccc(Cl)c(Cl)c2)Oc2ccc(NC(=O)Cc3ccccc3)cc2C1=O | inactive
